HER2 level % of control data for 100 molecules are collected here from PubChem BioAssay AID645 (SRMLSC, 2007).

The campaign covered roughly 65,000 compounds. About 450 (0.69%) were called active. The list comes from a sample in which actives are over-represented; it also holds similar structures and randomly drawn compounds. Values without a mark were called inactive.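 How the source made its calls: active means HER2 level under 5% of the carrier-only control; inconclusive means no clear call, values can overlap the other calls; inactive means the rest.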

In the assay the target is Receptor tyrosine-protein kinase erbB-2 (Homo sapiens) (UniProt P04626). As to the kind of experiment: reducers of endogenous HER2 protein levels – SKBR-3 cells, AlphaScreen, 66K library, primary screen (AID 645).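 Further: 100% = DMSO carrier and 0% = 500 nM PU-H71 HSP90 inhibitor.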 Particulars: SKBR-3 HER2 protein level, 18-24 h, at 10 µM, stronger effect = lower value.
Chain of Receptor tyrosine-protein kinase erbB-2 (Homo sapiens) (P04626 whole entry, looked up): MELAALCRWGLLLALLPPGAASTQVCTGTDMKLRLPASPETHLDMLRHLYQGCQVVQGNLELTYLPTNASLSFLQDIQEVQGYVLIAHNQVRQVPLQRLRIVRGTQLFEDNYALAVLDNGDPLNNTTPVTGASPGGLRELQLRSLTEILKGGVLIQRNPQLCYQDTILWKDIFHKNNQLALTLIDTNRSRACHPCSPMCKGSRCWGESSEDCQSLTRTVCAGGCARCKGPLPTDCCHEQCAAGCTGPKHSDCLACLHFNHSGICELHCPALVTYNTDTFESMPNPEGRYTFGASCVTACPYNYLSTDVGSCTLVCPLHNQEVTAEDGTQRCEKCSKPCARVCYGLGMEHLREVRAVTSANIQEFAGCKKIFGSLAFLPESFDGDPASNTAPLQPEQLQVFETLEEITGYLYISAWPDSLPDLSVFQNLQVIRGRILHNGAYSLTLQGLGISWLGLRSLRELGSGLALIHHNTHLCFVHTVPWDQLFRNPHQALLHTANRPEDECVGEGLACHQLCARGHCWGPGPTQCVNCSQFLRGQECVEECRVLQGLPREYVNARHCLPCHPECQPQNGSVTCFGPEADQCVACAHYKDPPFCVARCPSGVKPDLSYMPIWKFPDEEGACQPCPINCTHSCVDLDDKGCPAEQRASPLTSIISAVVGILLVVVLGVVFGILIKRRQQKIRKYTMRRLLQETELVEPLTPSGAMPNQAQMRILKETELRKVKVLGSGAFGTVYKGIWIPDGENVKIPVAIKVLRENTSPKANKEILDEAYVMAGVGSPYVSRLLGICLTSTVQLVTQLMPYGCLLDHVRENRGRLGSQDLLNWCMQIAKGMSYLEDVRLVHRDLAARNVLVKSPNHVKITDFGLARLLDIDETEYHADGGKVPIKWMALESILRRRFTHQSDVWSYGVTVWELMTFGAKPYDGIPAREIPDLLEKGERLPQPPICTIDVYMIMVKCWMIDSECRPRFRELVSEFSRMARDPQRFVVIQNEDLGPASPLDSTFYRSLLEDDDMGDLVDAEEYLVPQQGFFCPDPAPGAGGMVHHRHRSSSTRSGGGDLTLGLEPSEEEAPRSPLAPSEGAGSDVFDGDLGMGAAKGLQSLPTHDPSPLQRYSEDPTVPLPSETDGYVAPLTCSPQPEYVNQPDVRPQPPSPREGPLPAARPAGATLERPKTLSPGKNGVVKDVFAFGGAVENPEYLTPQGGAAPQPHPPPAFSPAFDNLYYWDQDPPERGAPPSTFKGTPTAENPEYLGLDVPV
For the molecule `C=CCn1c(N)c(S(=O)(=O)c2cccs2)c2nc3ccccc3nc21`, the HER2 level % of control was 86.9%. For `CC(NC(=O)CSc1nc2c(cc1C#N)CN(C)CC2)c1ccccc1` (stereo not given) the value was 110%; for `COCCOC(=O)C1=C(C)NC(=O)NC1c1ccc(Cl)cc1` (stereo not given), 95.6%. For `O=C(N1CCOCC1)N1CCOCC1` the value was 112%; for `COc1ccc(-c2nnc(SC(C)C#N)o2)cc1` (stereo not given), 127%.

Consider `CC(C)c1ccc(OCC(O)Cn2cnc3ccccc32)cc1` (stereo not given), for which the HER2 level % of control is 83.1%.

For the molecule `N#Cc1ccc(CSc2nnc(-c3ccccn3)n2-c2ccc(Cl)cc2)cc1`, the HER2 level % of control is 41.4%.

`Cc1cc(NC(=O)CCC(=O)N(c2cccc(F)c2)C(C(=O)NC2CCCC2)c2ccncc2)no1` (stereo not given): the HER2 level % of control was 97%.

Consider `CCOC(=O)c1c(NC(=O)CCC(=O)NCc2ccco2)sc2c1CCCC2`, for which the HER2 level % of control was 104%. For `CSc1cccc(NC(=O)CSc2ccccc2)c1` the value was 95.7%; for `CCn1nc(C(=O)OCC(=O)N2c3ccccc3CC2C)c2ccccc2c1=O` (stereo not given), 106%. Then `CC(=O)N1CCN(c2cccc(C)c2C)CC1`, with 110%.

As to `Cc1ccc2c(CSc3nncs3)cc(=O)oc2c1`, the HER2 level % of control was 149%. For `CC(=O)NC1=NC(=O)CS1` the value was 76.7%; for `O=C(O)C1C2C=CC(C2)C1C(=O)N1CCN(CCO)CC1` (stereo not given), 56.8%; for `O=C(CN1C(=O)CCC1=O)Nc1ccc(S(=O)(=O)N2CCOCC2)cc1`, 103%. Then `O=C(Nc1cc(=O)[nH]c2ncnn12)c1ccccc1Cl`, with 92%; and `Cc1ccccc1-n1c(SCC(=O)NCc2cccs2)nnc1-c1ccncc1`, with 108%.

In the case of `COc1ccc(C(=O)N2CCC(C(=O)Nc3cccc(C)c3)CC2)cc1OC`, the HER2 level % of control was 97.1%. Then `CN(C)c1nc2n(c(=O)n1)CCO2`, with 93.2%. With `CCN(CC(=O)NCc1cccs1)c1nnnn1-c1ccccc1`, the HER2 level % of control is -25.9% (active). In the case of `COc1cccc(NC(=O)C(C)Oc2ccccc2)c1` (stereo not given), the HER2 level % of control is 87.6%. As to `Cc1cc(NC(=O)CN2CCCCC2C)nc2c1c(=O)oc1ccccc12` (stereo not given), the HER2 level % of control was 70%. Then `CCn1ncc(Br)c1C(=O)Nc1cc(C)ccc1F`, with 75.8%; and `Cc1c(NC(=O)c2coc(=O)c(Br)c2)c(=O)n(-c2ccccc2)n1C`, with -15.4% (active); and `Cn1c(=O)c2cn(-c3cccc4ccccc34)cc2n(C)c1=O`, with 94.5%.

For `O=c1[nH]c(-c2ccccc2)c(-c2ccccc2)[nH]1`, the HER2 level % of control was 88.4%. Then `Cc1cc(=O)[nH]c(SCc2cc(Cl)ccc2OC(F)F)n1`, with 103%. Consider `O=C(C(NS(=O)(=O)c1cccc2nsnc12)c1ccccc1)N1CCN(c2ccccn2)CC1` (stereo not given), for which the HER2 level % of control was 70.8%. For `CCOC(=O)N1CCC(NC(=O)c2cnn3ccccc23)CC1` the value was 106%; for `O=C1c2ccccc2C(O)N1Cc1ccccc1Cl` (stereo not given), 99%. In the case of `COc1cc(C2C(C(=O)Nc3ccccc3OC)=C(C)Nc3ncnn32)ccc1O` (stereo not given), the HER2 level % of control is 106%. Consider `O=C(NC(=O)c1ccc(Cl)c(Cl)c1)OC1CCS(=O)(=O)C1` (stereo not given), for which the HER2 level % of control was 106%. Turning to `CCOP1(=O)C=C(C(C)(C)C)OC1c1ccc(F)cc1` (stereo not given), the HER2 level % of control is -28.1% (active). For `COc1ccccc1CNC(=O)Cn1cc2c(n1)CCCC2` the value was 95.6%; for `CCCCCCC(=O)N(O)C1CC(=O)N(c2ccccc2)C1=O` (stereo not given), 81.1%. Then `Cn1c2c(c(=O)n(C)c1=O)C1c3ccccc3OCC1C(C)(C)O2` (stereo not given), with 99.2%. For `Cc1ccccc1CN1CCN(C(=O)c2cccc(F)c2)CC1` the value was 79%; for `CCC(C)n1[nH]c(=O)c2c(C)cc(C)nc21` (stereo not given), 116%.

Regarding `O=C(CSc1nnc(Cn2cnc3ccccc32)o1)c1ccccc1`, the HER2 level % of control is 107%. For `COC(=O)[C@H](Cc1ccccc1)NC(=O)N1CC(C)OC(C)C1` (stereo not given in full) the value was 108%; for `CC(C)Oc1ccc(C2NC(=O)NC2=O)cc1` (stereo not given), 81.7%; for `COc1ccc(CN2CN(C(C)C)CSC2=S)cc1`, 10.7%.

`O=C(NCCCN1CCN(C2CCCCC2)CC1)Nc1ccccc1C(F)(F)F`: the HER2 level % of control is 82.5%.

Turning to `C=C(C)COc1ccc(-c2n[nH]c(C)c2-c2ccccc2)c(O)c1`, the HER2 level % of control is 68.6%.

As to `OCCNCCCCOc1ccccc1F`, the HER2 level % of control was 116%. Then `Cc1ccc(CCNC(=O)C2CCN(S(=O)(=O)N3CCCC3)CC2)cc1`, with 107%; and `CCOC(=O)Cc1c(C)nc2c(C#N)c(C)nn2c1C`, with 92.6%; and `COc1ccc(C2C(C#N)=C(N)Oc3n[nH]c(C)c32)cc1CN1CCN(c2ccc(F)cc2)CC1` (stereo not given), with 117%. In the case of `CCc1nc2ccccc2n(CCOCCOCCn2c(=O)c(CC)nc3ccccc32)c1=O`, the HER2 level % of control is 91.8%. For `O=S(=O)(Nc1ccccc1N1CCOCC1)c1ccc(Cl)s1`, the HER2 level % of control is 95.5%. For `O=C(C1CCN(S(=O)(=O)c2cccs2)CC1)N1CCCCCC1` the value was 100%; for `CC1(C)CC(O)C(CCC(O)c2ccccc2)C(C)(C)N1` (stereo not given), 89.8%; for `CCn1cc(C(=O)NCC2CCCO2)c(=O)c2cc(S(=O)(=O)N3CCCCC3)ccc21` (stereo not given), 108%. Consider `COc1ccc(N2C(=O)CN=C2Nc2cccc(C)c2C)cc1OC`, for which the HER2 level % of control was 70.2%. Then `COCC(C)N=CC1=C(O)CC(C)(C)CC1=O` (stereo not given), with 118%; and `Cn1c(=O)c2c(nc(N3CCCCCC3)n2CC(O)COc2ccc(Cl)cc2)n(C)c1=O` (stereo not given), with 89%. For `Cc1nc2sc(C(c3ccco3)N3CCOCC3)c(O)n2n1` (stereo not given) the value was 51%; for `O=c1ccn(Cc2ccccc2Cl)cc1`, 93.6%. For the molecule `COC(=O)c1ccc(NC(=O)c2ccco2)cc1`, the HER2 level % of control was 85.8%.

With `CCN(CC)S(=O)(=O)c1ccc(NC(=O)CN(c2cccc(F)c2)S(C)(=O)=O)cc1`, the HER2 level % of control is 152%.

As to `N#CCCn1cnc2ccccc21`, the HER2 level % of control was 106%. With `CC(C)CCNc1nc(N2CCCC2)c2c(c1C#N)CCN(C)C2`, the HER2 level % of control is -0.705% (active). For `Cc1nc(-c2ccc(NC(=O)c3cccs3)cc2)cs1` the value was 103%; for `Cc1ccc(N2CCN(S(=O)(=O)N(C)C)CC2)cc1Cl`, 105%; for `CCCc1nc(SCC(=O)Nc2ccccc2OC)c2c(=O)n(C)c(=O)n(C)c2n1`, 31%. For the molecule `CCC(c1nnnn1Cc1ccco1)N(Cc1cc2cc(OC)ccc2[nH]c1=O)C1CCCCC1` (stereo not given), the HER2 level % of control is 1.98% (active). For `Nc1cc(=O)nc(SCc2ccccc2)n1Cc1ccco1` the value was 77%; for `Cc1ccccc1N1CC(c2nc3ccccc3[nH]2)CC1=O` (stereo not given), 99.4%; for `CC(=O)Nc1ccc(S(=O)(=O)Nc2cccc(NC(=O)C(C)(C)C)c2)cc1`, 127%. Then `COc1ccc(C(CNC(=O)c2cccnc2SC)N2CCOCC2)cc1` (stereo not given), with 106%. Take `Cc1ccc(S(=O)(=O)N2CCC(C(=O)N[C@@H](C)C(=O)NCCc3ccccc3)CC2)cc1`: the HER2 level % of control is -21.9% (active).

As to `COc1ccc(CC(=O)Nc2nc3n(n2)C(c2ccccc2)CC(=O)N3)cc1OC` (stereo not given), the HER2 level % of control is 104%.

As for `Cc1ccc(NC(=O)C2CC(c3ccc(F)cc3)=NO2)cc1` (stereo not given), the HER2 level % of control is 127%. As for `CC(=O)Nc1ccc(NS(=O)(=O)c2cc(C)sc2C)cc1`, the HER2 level % of control was -22.3% (active). Then `c1ccc(-n2ncc(-c3nn[nH]n3)n2)cc1`, with 88.5%; and `CCCC(NS(=O)(=O)c1ccc(OC)cc1)C(=O)O` (stereo not given), with 96.9%.

On to `CCC(=O)NC(=Nc1nc2ccccc2s1)NC(=O)CC`, for which the HER2 level % of control was 76%. For `N#Cc1c(NC(=O)CSc2nc3ccccc3c(=O)n2Cc2ccco2)sc2c1CCCC2` the value was 70.4%; for `Cc1nc2cc(-c3ccc(F)cc3)nn2c(N2CCOCC2)c1C`, 49.6%; for `O=C1c2oc3ccccc3c(=O)c2C(c2cccc(O)c2)N1c1ccccn1` (stereo not given), 95%.

With `CC1CCc2c(sc3c2C2=NS(=O)(=O)CCN2C=N3)C1` (stereo not given), the HER2 level % of control is 111%. As for `Cc1nc2ccc(S(=O)(=O)NCC(=O)O)cc2s1`, the HER2 level % of control is 73.5%.

Turning to `Brc1cnc(N2CCCC2)nc1N1CCCCC1`, the HER2 level % of control was 69.2%. For `N#CC(C(N)=O)=C1CCC2(CC1)OCCCCO2` the value was 93.5%; for `CCN(CC)C(=O)C1CCC(C)(C(=O)O)C1(C)C` (stereo not given), 100%; for `CCC1(C)N(O)C(C)(C)C(c2ccc(OC)cc2)=[N+]1[O-]` (stereo not given), 90.2%. Then `COc1cc(C2C(C(=O)c3ccc(C)o3)=C(O)C(=O)N2Cc2cccnc2)ccc1O` (stereo not given), with 154%; and `CC(C)(C)NC(=O)Cn1nnc(-c2ccccc2Cl)n1`, with 75.9%; and `Cn1c(=O)c2c(nc(CN3CCOCC3)n2Cc2ccccc2)n(C)c1=O`, with 75.7%. Consider `CCCN1C(=O)C(NS(=O)(=O)c2ccc(N)cc2)(C(F)(F)F)C(C(=O)OC)=C1C` (stereo not given), for which the HER2 level % of control is 126%. For `Cc1cc(C(=O)Nc2c(C)n(C)n(-c3ccccc3)c2=O)cs1` the value was 91.6%; for `Cc1cc(C)c(C(=O)CN2C(=O)CCC2=O)cc1C`, 93.5%; for `CC(=O)c1c(C)n(-c2ccc(N(C)C)cc2)c2ccc(OCC(N)=O)cc12`, 64.8%. For `O=C(Nc1cccc(Cl)c1)OCc1ccccn1`, the HER2 level % of control is 91.3%.

As to `CC(=O)Nc1nc(C)c(Cc2ccccc2)c(=O)[nH]1`, the HER2 level % of control is 142%. Consider `COc1ccccc1-c1nnc(SCC(=O)Nc2cc(C)on2)o1`, for which the HER2 level % of control was 92.1%. Then `S=C1SCN(CCN2CCOCC2)CN1Cc1ccccc1`, with 3.88% (active); and `CCCC1CC(C)(C(=O)Cn2[nH]c(=O)ccc2=O)OC1=O` (stereo not given), with 109%; and `Cc1ccc(OCC(O)CN2CCN(CC(O)COc3ccc(C)cc3Cl)CC2)c(Cl)c1` (stereo not given), with 65.4%.
